Results filed as inconclusive are left out. Active and inactive are the calls of the source. Calls come from the whole dose curve; as a rule, active = well fitted inhibition curve with a large enough effect; inconclusive = small, poorly fitted or top-dose-only effect; inactive = flat fitted curve, though single readings scatter.
Test system: W2
Experiment: qHTS profiling for inhibitors of Plasmodium falciparum proliferation (AID 504749); note: nearly all actives have a fitted effect of over 60% in size
Conditions: P. falciparum in erythrocytes, SYBR Green DNA, 72 h; series mostly up to 28.7 µM
From the text: NIH National Institute of Allergy and Infectious Diseases [NIAID] NIH Chemical Genomics Center [NCGC] MLPCN Grant: None Assay Provider: Xinzhuan Su, NIAID NCGC Assay Overview: Plasmodium falciparum is a virulent malarial parasite that kills 1-2 million people worldwide each year. Transmitted by mosquitoes, the sporozoite form of the parasite enters the blood stream to infect hepatocytes, where they become merozoites that infect red blood cells (erythrocytes). Within erythrocytes, merozoites begin a […] cycle of growth and division, after which the parasite is released to infect new red blood cells. Gametocytes, which form within erythrocytes as well, circulate in the bloodstream and are ingested by the mosquito, thereby completing the life cycle. To profile malarial isolates for differential chemical responses and to identify inhibitors of malarial growth, an assay that measures P. falciparum growth and replication within erythrocytes was employed. This assay uses a DNA binding fluorescent dye (SYBR Green) to detect parasite DNA following cell lysis. Because mature erythrocytes lack DNA, only Plasmodium-derived DNA is detected.
NCGC Assay Protocol Summary: The SYBR Green viability assay was adapted from a method described previously (Plouffe et al., 2008). For screening 3 ul culture medium was dispensed into 1536 well black clear bottom plates (Aurora Biotechnologies) using a Multidrop Combi (Thermo Fisher Scientific Inc.), 23 nL compounds in DMSO were added by a pin tool (Kalypsys), and 5 ul of erythrocytes infected with P. falciparum (0.3% parasitemia, 2.5% hematocrit final concentration) were added. The plates were incubated at 37 C in a humidified incubator in 5% CO2 for 72 h, and 2 ul lysis buffer (20 mM Tris HCl, 10 mM EDTA, 0.16% saponin, 1.6% triton X, 10X SYBR Green I supplied as 10,000X […] by Invitrogen) was added to each well. The plates were mixed for 25 sec with gentle shaking and incubated overnight at room temperature in the dark. The following morning, fluorescence intensity at 485(14) nm excitation and 535(25) nm emission wavelengths was measured on an EnVision (Perkin Elmer) plate reader. Plate reads were normalized relative to the control inhibitor (0.29 uM artemisinin) and vehicle (DMSO) wells present on each plate and then corrected by an algorithm using vehicle-only control plates at the beginning and end of the compound plate stack.
Potency is the fitted concentration of half-maximal effect.

SMILES	Potency
CCCCCCCCCCCCCCCC[N+](C)(C)Cc1ccccc1	4.26 µM (active)
O=C(Nc1ccc(Cl)cc1)Nc1ccc(Cl)c(Cl)c1	3.01 µM (active)
CN1CCC(Nc2ncc3ncnc(Nc4ccc(F)c(Cl)c4)c3n2)CC1	5.36 µM (active)
Nc1ccc2cc3ccc(N)cc3nc2c1	7.57 µM (active)
Nc1ncnc2nc[nH]c12	inactive
Nc1c2ccccc2nc2ccccc12	8.49 µM (active)
CC(NCCC(c1ccccc1)c1ccccc1)c1ccccc1 (configuration not stated)	4.26 µM (active)
CN1CCCN(C(c2ccccc2)c2ccc(Cl)cc2)CC1 (configuration not stated)	1.2 µM (active)
CCCCCCCCCCCCCC[N+](C)(C)C	4.26 µM (active)
CCCCCCCCCCCCCCCC[n+]1ccccc1	1.51 µM (active)
O=S(=O)(O)c1ccc2nc(-c3ccccc3)[nH]c2c1	inactive
O=[N+]([O-])c1ccc(O)c2ncccc12	10.7 µM (active)
